TGFb inhibitor: qHTS for Inhibitors of TGF-b; 410,000 tested, 1.2% active; HepG2 CAGA-GFP TGF-b/SMAD3 reporter, GFP fluorescence, 18 h; TGF-beta stimulated, 500 pg/mL final; Potency, µM (doses to about 46.1 µM), for the others: at the highest dose activity, negative = inhibition, usual class: inhibitors; further: potency means the concentration at half of the fitted maximal effect; on the % scale 0 is the no-effect control and ±100 the full control effect; nearly all actives have a fitted effect of over 65% in size
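GFP signal (ex488/em500-530) from TGF-beta-stimulated HEPG2 CAGA-GFP cells, 500 pg/mL final, 18 h at 37 degrees C in DMEM plus 1% FBS, normalized to unstimulated and DMSO-stimulated controls.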
IL-1B inflam inh: qHTS for Inhibitors of Inflammasome Signaling: IL-1-beta AlphaLISA Primary Screen; THP-1 LPS/ATP IL-1B secretion, AlphaLISA, 16 h; hits give low values; activity change, % at 57.5 µM; 360,000 tested, 4.7% active; in the data active means activity change below about -50%; inconclusive means mostly about -30% to -49%; further: on the % scale 0 is the no-effect control and ±100 the full control effect
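Secreted IL-1B measured by AlphaLISA bead assay after 16 h compound exposure of THP-1 cells; compounds (final up to 57.5 uM) added 1 h before LPS (250 ng/mL) and ATP (1.25 mM) stimulation; lower signal means less secretion.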
HepG2 viability: qHTS for Inhibitors of TGF-b: Cytotox Counterscreen | HepG2 CAGA-GFP viability, ATP luminescence, 18 h | Potency, µM (series often up to 46.1 µM), for inactives: top-dose activity change, negative = cytotoxicity, most hits filed as cytotoxic | 410,000 tested, 0.76% active | AID 588856, 2011; further: potency means the concentration at half of the fitted maximal effect
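CellTiter-Glo luminescence gave cytotoxicity after 18 hours at 37 degrees C. The cells were HepG2 CAGA-GFP in 1% FBS DMEM, stimulated with 500 pg/mL TGF-beta after compound addition. %Activity was normalised to no-cell wells (complete cell-killing) and DMSO (no toxicity), and curves were fitted and classified.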
ATXN2 expr inh: Primary qHTS for Inhibitors of ATXN expression. HEK-293 ATXN2-luciferase reporter, luminescence, 24 h. Potency, µM (doses to about 57 µM), inactives show at the highest dose activity change, negative = inhibition, most hits filed as inhibitors. 360,000 tested, 0.72% active. AID 1745845, 2022; further: potency means the concentration at half of the fitted maximal effect; on the % scale 0 is the no-effect control and ±100 the full control effect; nearly all actives have a fitted effect of over 55% in size
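ATXN2-luciferase reporter cells (luciferase flanked by upstream and downstream ATXN2 gene portions) were treated 24 h at 37 °C with compounds at up to 57 uM. SteadyGlo luminescence gave expression; GF-AFC fluorescence gave viability.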
S2 tox: Viability Counterscreen for Primary qHTS for Inhibitors of ATXN expression. S2 cells (HEK-293 line with an ATXN2-luciferase reporter) viability, CellTiter-Fluor protease fluorescence, 24 h. Potency, µM (highest dose often 56.7 µM), most hits filed as cytotoxic. 400,000 tested, 0.49% active. AID 651635, 2014; further: potency means the concentration at half of the fitted maximal effect; nearly all actives have a fitted effect of over 40% in size
* marks the source's active call; other numbers are inactive results; i = inactive; ? = inconclusive; . = no result given. Most compounds without a hit are left out; they make up all but 5.7% or so of the library. Unless noted, the call rests on the fitted dose curve; in most records, active means well fitted curve in the direction sought with a large enough effect; inconclusive means small, poorly fitted or top-dose-only effect, or another doubt; inactive means no such curve, though single readings can be large; an effect the other way counts as inactive or inconclusive.

SMILES	TGFb inhibitor	IL-1B inflam inh	HepG2 viability	ATXN2 expr inh	S2 tox
Cc1ccc(NCCN(C)C)c2c(=O)c3cc(O)ccc3sc12	?	-102.2*	-114.5%	10.6µM*	26.7µM*
CCc1sc(C(=O)Nc2ccc3nc(C)sc3c2)cc1C	-3.1%	-51.9*	-10.2%	0.0%	i
Cc1cccc(NC(=O)CSc2ncc3c(n2)-c2ccccc2N(Cc2ccc(F)cc2)S3(=O)=O)c1C	23.8%	.	-1.0%	-11.5%	i
CCOc1ccc(CCNC(=O)c2nc(-c3cccc(F)c3)n3c2CCCCC3)cc1OCC	?	.	-25.9%	.	.
N/N=C(\Cc1cscn1)c1ccc(O)cc1O	0.2%	4.8	-7.8%	6.7%	i
CCOc1cc(CNCCSc2nnnn2C)cc(Br)c1OCc1ccccc1	?	-56.2*	-62.1%	-36.5%	?
COc1ccc(CNC(=O)Nc2nc(C(N)Cc3ccc(C(F)(F)F)cc3)cs2)cc1 (stereo unspecified)	15.8µM*	?	-94.1%	?	i
CCC(Sc1nc2nccnc2c(=O)n1Cc1ccc(C)cc1)C(=O)NC1CCCCC1 (stereo unspecified)	-9.3%	.	-24.1%	.	.
COc1cc(OC)cc(C(=O)N2CCCC(n3cc(C(=O)NCC(C)C)nn3)C2)c1 (stereo unspecified)	.	.	.	.	i
OC(CNCc1cccc(Cl)c1)c1ccccc1 (stereo unspecified)	-20.6%	0.0	-27.8%	3.3%	i
CC[C@]12c3[nH]c4ccc(OC)cc4c3CCN1C(=O)C(CC(=O)NC/C=C(\C)CCC=C(C)C)C[C@@H]2C(=O)N1CCN(C(=O)C2CC2)CC1 (stereo partly specified)	?	-62.4*	-15.8%	?	?
CCCCn1c(SCC(=O)c2ccc3c(c2)OCCO3)nnc1-c1ccoc1C	12.9%	-96.1*	-22.3%	-8.4%	i
COc1ccc(-c2cc(NC=O)c3ncc(-c4ccc(OC)c(OC)c4)n3c2)cc1OC	2.1%	-62.0*	-16.7%	-13.3%	i
COc1ccc(CCNC(=O)CCS(=O)(=O)c2cc(Br)cc3c2N(C(C)=O)CC3)cc1OC	-20.5%	.	-5.8%	9.3%	i
CCN1CCC(N(Cc2ccc3c(c2)OCO3)C(=O)Nc2ccccc2OC)CC1	1.5%	.	-26.3%	-16.7%	i
CCOC(=O)N1CCN(Cc2nc3cc(NC(=O)c4ccccc4Cl)ccc3n2C(C)C)CC1	?	.	-28.7%	.	.
Cc1ccc(S(=O)(=O)N2C[C@@H](C)[C@]3(C2)[C@H](O)[C@H](OC(=O)NC2CC2)C[C@H]2C(=O)N(c4ccccc4)C(=O)[C@H]23)cc1	?	?	-46.1%	-7.6%	?
COc1ccc(CNc2nc(-c3ccc(OC)c(OC)c3)cc(C(F)(F)F)n2)cc1	?	.	-23.7%	0.8%	i
COc1cccc(NC(=O)/C=C/c2ccc(S(=O)(=O)N3CCOCC3)cc2)c1	-8.6%	-8.4	-18.8%	22.4µM*	i
COc1ccc(C2c3c(ncn(CCCO)c3=N)Oc3ccc4ccccc4c32)cc1 (stereo unspecified)	?	-96.0*	-150.4%	?	.
Cn1c(CCN2CCCC2)nc2cc(NS(=O)(=O)c3ccc(F)cc3)ccc21	?	-56.2*	-38.5%	.	i
C=CCC[C@@H](Cc1ccc(F)cc1)C(=O)OC[C@@H]1CCCN1C(=O)[C@H](CC=C)CC(=O)N[C@H](CO)Cc1ccccc1	11.2µM*	?	-108.9%	?	.
COc1cccc(Nc2ccc3cc(S(=O)(=O)N4CCC(C)CC4)ccc3n2)c1	?	.	-29.7%	-31.0%	?
Cc1cc(NC(=O)CSc2nc(-c3cccs3)cc(C(F)(F)F)n2)no1	?	28.3	-9.3%	-20.4%	i
Oc1ccc(C(=S)N2CCN(c3cccc(Cl)c3)CC2)cc1	?	-93.1*	2.9%	-2.8%	i
SMILES	TGFb inhibitor	IL-1B inflam inh	HepG2 viability	ATXN2 expr inh	S2 tox
CN[C@H](C)CCC=C(C)C	?	.	-30.0%	.	.
Cn1cc(/C=C/c2ccc3ccccc3n2)c2ccccc21	?	.	-53.1%	.	.
Cc1nn(-c2ccccc2)c2nc(-c3cccs3)cc(C(=O)NN)c12	10µM*	4.8	-28.9%	?	i
Cc1ccc(C)c(NC(=O)C(Cc2ccccc2)N2Cc3ccccc3C2=O)c1 (stereo unspecified)	?	.	-31.8%	.	.
COc1ccc(OCCN2CCC(C(=O)NC(c3ccccc3)c3ccc4ccccc4n3)CC2)cc1 (stereo unspecified)	?	-80.1*	6.31µM*	0.0%	?
COc1ccc(-c2n[nH]c3c2C(c2ccc(O)cc2)N(c2ccc(Br)cc2)C3=O)cc1 (stereo unspecified)	?	.	-27.7%	.	.
CC1=C(C(=O)N2CCCCCC2)CC(CC(=O)NCCCCc2ccccc2)C(=O)N1CCC1=CCCCC1 (stereo unspecified)	.	-67.4*	.	?	.
O=C(Nc1cc(F)ccc1F)c1cnn2c1NC(=C1CC1)C=C2C(F)F	8.5%	.	-2.3%	.	.
COc1cccc(-c2cnc3c(NC=O)cc(-c4cccc(C(=O)N(C)C)c4)cn23)c1	3.55µM*	147.7	-38.6%	0.0%	i
Cc1ccc(C(=O)NCC(c2cccs2)S(=O)(=O)c2cccs2)cc1 (stereo unspecified)	?	.	-24.2%	?	20µM*
CCOc1ccc(S(=O)(=O)n2ccc(C)n2)c2ccccc12	-24.2%	-53.3*	-5.0%	6.3%	i
Cc1cccc(C)c1NC(=O)CN(C)C(=O)c1cccc(S(=O)(=O)N2CCN(c3ccccc3)CC2)c1	?	-11.1	-7.5%	-9.8%	i
Cc1ccc(N(CC(=O)NCc2ccccc2Cl)S(=O)(=O)c2cccs2)cc1	-13.9%	-13.6	-1.6%	2.8%	i
Cc1ccc(NC(=S)NCc2ccc3c(c2)OCO3)cc1C	?	-69.1*	-10.6%	0.9%	i
CCCCN(C)C(=O)C1CCCN(c2ncnc3onc(C)c23)C1 (stereo unspecified)	-26.8%	.	-13.1%	-24.6%	i
C/C=C(\C)C(=O)N1CC2(CC(c3cccc(NC(=O)COc4ccc(Cl)cc4)c3)=NO2)C[C@@H]1C(N)=O (stereo partly specified)	-8.4%	-7.8	-11.0%	4.4%	i
CC1(C)CC(=O)C(C(C2=C(O)CC(C)(C)CC2=O)c2cccs2)C(=O)C1 (stereo unspecified)	?	-96.1*	-82.8%	-0.1%	i
Cc1ccc2c(c1)N(C)/C(=C/c1cccc[n+]1C)S2	-2.0%	-88.5*	11.2µM*	?	i
Cc1cc(C)nc(Nc2nc(C(N)Cc3ccc(F)cc3)cs2)n1 (stereo unspecified)	?	-8.3	12.6µM*	-24.0%	?
Cc1nc(C)c(-c2csc(Nc3ccccn3)n2)s1	?	0.0	-38.6%	31.9%	?
CCOC(=O)c1ccc(S(=O)(=O)N2CCN(CC(=O)NC(=O)NC3CCCCC3)CC2)cc1	-12.7%	-51.6*	-0.9%	3.2%	i
O=C(CCSCc1cnn(-c2ccccc2)c1-n1cccc1)NCc1ccccc1F	-14.8%	.	-37.6%	.	.

Screening data: PubChem, National Center for Advancing Translational Sciences (NCATS)
